PrPC surface inh – inhibitors of human cell surface prion protein PrPC | TR-FRET read-out | P04156 | actives 0.43% (n = 370,000) | inhibition, % at 13.8 µM; in the data active = inhibition above about 24%; note: 0% = median of the test wells and 100% = reference compound wells
Mtb hypoxia rep – Mtb hypoxia fluorescent reporter inhibition. AID 1159583. fluorescence inhibition, % (test concentration not listed). actives 0.1% (n = 300,000). M. tuberculosis hypoxia-regulated fluorescent reporter, fluorescence; in the data active = fluorescence inhibition mostly above about 23%, no sharp cut-off; inactive = mostly below about 17%
GDH-TPI inh – inhibits GDH-TPI coupling enzymes, artifact for Mtb FBA screen | GDH-TPI coupled enzyme counterscreen, NADH absorbance | inhibition, % at 4.8 µM | actives 1.2% (n = 360,000); in the data active = inhibition above about 30%;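 note: 0% = DMSO wells and 100% = wells lacking the enzyme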
FBA Mtb inh – inhibits M. tuberculosis FBA enzyme | actives 2.3% (n = 360,000) | AID 588726 | inhibition, % at 1 µM | purified M. tuberculosis FBA, fluorescence read-out; in the data active = inhibition above about 27%;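 note: 0% = vehicle and 100% = reference inhibitor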
Target sequence (P9WQA3 whole entry, looked up): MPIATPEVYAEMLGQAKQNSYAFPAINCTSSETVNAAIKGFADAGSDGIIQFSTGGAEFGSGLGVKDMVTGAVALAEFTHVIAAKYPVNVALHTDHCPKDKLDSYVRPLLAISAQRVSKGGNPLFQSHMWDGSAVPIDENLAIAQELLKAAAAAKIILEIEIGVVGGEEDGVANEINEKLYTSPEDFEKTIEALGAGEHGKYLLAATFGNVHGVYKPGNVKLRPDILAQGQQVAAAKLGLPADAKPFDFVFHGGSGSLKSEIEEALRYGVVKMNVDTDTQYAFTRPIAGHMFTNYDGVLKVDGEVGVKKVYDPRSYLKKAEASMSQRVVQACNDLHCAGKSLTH
Yp Topo-I inh – inhibitors of Yersinia pestis topoisomerase I; Y. pestis Topo-I cleavage product accumulation, plate reader; activity, % at 10 µM; actives 0.064% (n = 360,000); AID 504884; in the data active = activity above about 50%, passing the limit was not always enough
PrP UTR inh – suppresses PrP 5' UTR mRNA reporter expression; cell-based PrP 5' UTR mRNA reporter, plate reader; inhibition, % (concentration not given with the values); actives 0.35% (n = 340,000); in the data active = inhibition above about 52%; note: 0 = median of the neutral control wells
PrP UTR cherry – prion 5' UTR mRNA inhibition, cherry-pick retest; actives 48% (n = 1,100); AID 504592; cell-based prion protein 5' UTR reporter, plate reader; inhibition, % at 2.5 µM; shares compounds with PrP UTR inh; in the data active = inhibition above about 54%
* marks the source's active call; other numbers are inactive results; ? = inconclusive; nt = no result given; ! = not confirmed by another sample. Rows were chosen to be rich in hits. Some 3.8% of all compounds tested hit in one or more screens of this group.

SMILES	PrPC surface inh	Mtb hypoxia rep	GDH-TPI inh	FBA Mtb inh	Yp Topo-I inh	PrP UTR inh	PrP UTR cherry
COc1ccc(-c2c(C#Cc3ccsc3)c3cc(-c4cccc5[nH]ccc45)ccc3n2C)cc1	11	4	17	24	-13	-32	nt
COc1ccccc1NS(=O)(=O)c1cccc(C(=O)NN=Cc2ccccc2OCC(=O)O)c1	nt	11	nt	nt	nt	nt	nt
CCOC1OC(C(=O)O)=CC(c2cn(C(C)=O)c3ccccc23)C1CCCO (stereo unspecified)	nt	21	nt	nt	nt	nt	nt
CC(C)C(NC(=O)C(C(C)C)N(C)C)C(=O)N(C)C(C(=O)N1CCCC1C(=O)N1CCCC1C(=O)NCc1ccccc1)C(C)C (stereo unspecified)	4	nt	12	3	-15	62*	89*
O=C(Nc1nc2cc3c(cc2s1)OCCO3)C1=COCCO1	11	-1	25	-1	14	92*	86*
O=C1ON=C(c2ccccc2[N+](=O)[O-])/C1=C/c1cccc([N+](=O)[O-])c1O	-1	-2	7	-4	0	90*	2
O=C(CSCc1cccc(Cl)c1)NN=Cc1ccc(OCC(=O)N2CCCCC2)cc1	nt	4	nt	nt	nt	nt	nt
COC(=O)c1c(N)sc(C(=O)NCCc2ccccc2)c1C	13	nt	5	2	1	70*	64*
NCCCS(=O)(=O)O	6	6	3	6	4	74*!	-7
CSc1ncc(C(=O)O)c(C)n1	-2	21	-1	-1	1	-13	nt
COC(=O)c1c(NC(=O)c2ccc([N+](=O)[O-])o2)sc2c1CCN(C(C)C)C2	13	nt	13	1	-13	66*	97*
CC1(C)CC[C@]2(C(=O)n3ccnc3)CC[C@]3(C)[C@H](C(=O)C=C4[C@@]5(C)C=C(C#N)C(=O)C(C)(C)[C@@H]5CC[C@]43C)[C@@H]2C1	5	nt	4	0	22	94*	97*
CS(=O)(=O)c1ccc2nc(NC(=O)c3cc([N+](=O)[O-])cc([N+](=O)[O-])c3)sc2c1	-6	8	15	-5	-11	-16	nt
Cc1nc2ccccc2c(=O)n1-c1ccc(Cl)cc1[N+](=O)[O-]	-22	13	-3	-3	-3	80*	-10
COC(=O)c1ccccc1NC(=O)C(C)c1ccc([N+](=O)[O-])cc1 (stereo unspecified)	-7	13	-9	1	18	64*	2
O=C(CC1Oc2ccccc2NC1=O)NCCCN1CCN(C2CCCCC2)CC1 (stereo unspecified)	8	nt	2	7	-6	70*	-12
COC(=O)c1c(NC(=O)c2cnccn2)sc2c1CCC2	6	6	3	-9	4	-14	nt
CCCCN=C[C@]12CCC(O)CC1(O)CCC1[C@@H]2CC[C@]2(C)[C@H](C3C=CC(=O)O3)CCC12O (stereo partly specified)	5	0	-3	-2	-3	83*	78*
C=CCn1c(C)cc(C(=O)CN2C(=O)c3ccccc3S2(=O)=O)c1C	nt	6	8	6	-4	92*	92*
CCn1c(C)cc(C(=O)CN2C(=O)c3ccccc3S2(=O)=O)c1C	-4	3	7	1	0	67*	69*
CCC1(c2ccccc2)NC(=S)N(c2ccc(C)cc2)N1 (stereo unspecified)	2	9	3	1	-13	76*	-52
COc1ccccc1CNC(c1ccccc1)c1ccccc1	7	-2	-3	0	28	-22	nt
Cc1ccc(C(=O)N2C3CN(C)C(=O)[C@@]2(C)C2C(=O)N(C)C(=O)C32)cc1 (stereo partly specified)	nt	15	nt	nt	nt	nt	nt
CC1COC(=O)C(CC(=O)OC(C)(C)C)CC=CCC(CC(=O)NCCO)C(=O)N1 (stereo unspecified)	nt	10	nt	nt	nt	nt	nt
COc1cc(C2c3[nH]c4ccccc4c3CC3COC(=O)N32)cc(OC)c1O (stereo unspecified)	4	nt	4	1	-6	59*	90*
SMILES	PrPC surface inh	Mtb hypoxia rep	GDH-TPI inh	FBA Mtb inh	Yp Topo-I inh	PrP UTR inh	PrP UTR cherry
Cn1ncnc2c(=O)n(C)c(=O)nc1-2	nt	-10	12	-3	6	96*	98*
CCCCN=C(C)C1=C(O)CSC1=O	4	nt	8	-1	4	78*	-1
COc1cc2c(cc1O)C1Cc3cc(O)c(OC)cc3C(C2)N1C (stereo unspecified)	nt	4	nt	nt	nt	nt	nt
O=C(Nc1ccc(OCc2ccccc2Cl)cc1)c1cccnc1	13	4	-1	3	24	66*	71*
CC1CCN(C(=O)c2ccc(COc3ccccc3Cl)o2)CC1	10	2	-1	2	17	77*	-6
CCNC(=S)NN=C(C)c1ccc2ccccc2c1	nt	5	nt	nt	nt	nt	nt
CC(C)n1ncc2c(C(=O)Nc3ccccc3SCC(N)=O)cc(C3CC3)nc21	-4	nt	9	-2	19	nt	nt
COc1ccc(CCNC(=O)COc2cc(C)cc3oc(=O)cc(C)c23)cc1OC	4	-2	9	5	0	3	nt
COc1ccc(CCNc2ccc(C(=O)O)cc2[N+](=O)[O-])cc1OC	-28	18	5	-7	-9	62*	10
CC(C)(C)c1ccc(C2=CC(c3ccccc3)n3ncnc3N2)cc1 (stereo unspecified)	nt	nt	4	25	?	-39	nt
O=S1(=O)CCOC2Cc3ccccc3C2N1Cc1cccc(F)c1 (stereo unspecified)	nt	3	nt	nt	nt	nt	nt
OCCCNc1cc(-c2ccnc(Nc3cccc(Cl)c3)n2)ccn1	42*	3	8	5	-1	82*	84*
Cc1ccc(C(=O)NCCc2ccccc2)cc1	nt	nt	1	1	-2	59*	64*
COC(=O)C1=C(c2ccccc2OCc2ccccc2)C[C@@H]2CC[C@H]1N2C(=O)NCCc1ccc(F)cc1	10	nt	7	2	23	58*	2
COC(=O)c1[nH]c2c(c1C)C(=O)CC(c1cccc(OC)c1)C2 (stereo unspecified)	7	-6	-1	1	4	74*	88*
Cc1cccc(C)c1NC(=O)COc1ccc2c(C)c(Cc3ccccc3)c(=O)oc2c1C	-6	11	0	1	-7	-6	nt
CC(=O)c1cccc(NS(=O)(=O)c2ccc(N/C=C/C(=O)c3ccc(F)cc3)cc2)c1	6	2	12	2	6	-22	nt
COc1ccc(C2CC=C(C(=O)O)C(c3cccc(Cl)c3)N2S(=O)(=O)c2ccc(C)cc2)cc1OC (stereo unspecified)	nt	13	nt	nt	nt	nt	nt
O=C1CC(SC(=NCc2ccc3c(c2)OCO3)Nc2ccccc2)C(=O)N1 (stereo unspecified)	-4	5	10	-1	16	73*	-15
COc1cccc(-c2ccc3ncnc(NCc4cc(C)cs4)c3c2)c1	-9	11	13	6	10	61*	-3
COc1cc([N+](=O)[O-])ccc1NC(=O)COC(=O)C=C(C)C	-13	4	8	-4	-1	61*	-22
COc1cccc(/C(C)=N/Nc2ccc(S(=O)(=O)N3CCCCC3)cn2)c1	2	nt	23	-2	14	-25	nt
CC(CC(=O)N1CCN(C=O)CC1)=NNC(=O)c1ccc(Br)cc1	nt	-9	nt	nt	nt	nt	nt
